High-throughput results (PubChem)
Only a selection was taken, and hits are over-represented in it overall.
TDP1 cell noCPT: qHTS for Inhibitors of human tyrosyl-DNA phosphodiesterase 1 (TDP1): qHTS in cells in absence of CPT; DT40 Tdp1-/- hTDP1 cells, no CPT, ATP luminescence, 48 h; Potency, µM (series often up to 46.2 µM), for the others: at the top dose activity change, negative = growth inhibition, hits mostly inhibitors; hit rate 15% among 420,000; AID 686978, 2013; further: potency means the concentration at half of the fitted maximal effect; nearly all actives have a fitted effect of over 55% in size
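Camptothecin absent (DMSO only). Human TDP1-complemented DT40 knockout cells, 400 cells/well, 37 °C for minimum 48 hr; ATP measured via CellTiter-Glo, 30 min dark incubation, luminescence.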
ALOX12 inh: blocks human arachidonate 12S-lipoxygenase; P18054; purified 12hLO, xylenol orange hydroperoxide absorbance; Potency, µM (top dose mostly 108 µM), inactives show at the top dose activity change, negative = inhibition, hits mostly inhibitors; hit rate 1.1% among 580,000; further: potency means the concentration at half of the fitted maximal effect
Target sequence (P18054 whole entry, looked up): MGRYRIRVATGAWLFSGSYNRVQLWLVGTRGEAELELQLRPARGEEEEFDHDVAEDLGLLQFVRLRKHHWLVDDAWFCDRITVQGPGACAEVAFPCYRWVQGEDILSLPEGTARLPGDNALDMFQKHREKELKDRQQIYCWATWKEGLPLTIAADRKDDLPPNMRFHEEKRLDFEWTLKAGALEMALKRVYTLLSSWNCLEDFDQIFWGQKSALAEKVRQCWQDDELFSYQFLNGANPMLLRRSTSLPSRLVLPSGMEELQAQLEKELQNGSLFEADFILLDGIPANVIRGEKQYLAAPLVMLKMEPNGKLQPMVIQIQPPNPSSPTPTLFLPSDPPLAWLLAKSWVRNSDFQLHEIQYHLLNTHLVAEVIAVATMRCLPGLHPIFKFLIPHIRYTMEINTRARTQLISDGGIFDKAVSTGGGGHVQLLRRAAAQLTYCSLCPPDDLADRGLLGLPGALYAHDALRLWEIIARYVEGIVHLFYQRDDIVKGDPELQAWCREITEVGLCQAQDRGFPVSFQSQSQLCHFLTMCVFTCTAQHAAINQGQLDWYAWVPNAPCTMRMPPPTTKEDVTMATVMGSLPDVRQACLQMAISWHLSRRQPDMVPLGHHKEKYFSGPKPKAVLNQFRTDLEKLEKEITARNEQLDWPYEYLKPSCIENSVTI
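Purified human 12hLO (150 nM final) in 25 mM Hepes, 0.01% Triton X-100, pH 7.0 was preincubated 15 min at room temperature with compound. Then 40 uM arachidonic acid was added, 30 min. Hydroperoxide was read by Fe-XO absorbance ratio 573/405 nm.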
HT1080NT lethal: kills 2HG-producing HT-1080-NT fibrosarcoma cells; HT-1080-NT fibrosarcoma viability, CellTiter-Glo ATP luminescence, 48 h; hit rate 1.6% among 360,000; AID 686970; Potency, µM (doses to about 46.1 µM), for inactives: at the highest dose activity, negative = less viability, actives largely listed as cytotoxic;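 further: NT is the 2HG producing partner of a matched IDH1 knockdown line; potency means the concentration at half of the fitted maximal effect; 0% = DMSO-treated cells and -100% = media-only wells without cells; nearly all actives have a fitted effect of over 55% in size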
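HT-1080-NT; 750 cells/well; 5% FBS RPMI; 48 h compound, 37 degrees C; CellTiter-Glo luminescence; curve fitting and curve-class assignment.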
IL1B secr inh: inflammasome signaling inhibition, IL-1 beta readout; AID 743279; activity change, % at 57.5 µM; hit rate 4.7% among 360,000; THP-1 LPS/ATP IL-1B secretion, AlphaLISA, 16 h; hits give low values; in the data active means activity change below about -50%; inconclusive means mostly about -30% to -49%
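THP-1 cells pretreated 1 hr with compounds (up to 57.5 uM final), then stimulated with LPS (250 ng/mL final) plus ATP (1.25 mM final); secreted IL-1B measured by AlphaLISA after 16 hr, decreased signal indicating inhibition.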
TDP1 cell CPT: growth inhibition of DT40 Tdp1-/-;hTDP1 cells with camptothecin (screen for TDP1 inhibitors) | chicken DT40 Tdp1-/-;hTDP1 cells + 20 nM CPT, ATP luminescence, 48 h | Potency, µM (top dose mostly 46.2 µM), for inactives: top-dose activity change, negative = growth inhibition, most hits filed as inhibitors | hit rate 12% among 420,000 | AID 686979; further: potency means the concentration at half of the fitted maximal effect; nearly all actives have a fitted effect of over 55% in size
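Chicken DT40 Tdp1-/- cells complemented with human TDP1, 400 cells/well, exposed to compounds plus 20 nM camptothecin for at least 48 h at 37 C; viability read as ATP content by CellTiter-Glo luminescence.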
HT1080 IDH1KD tx: HT-1080 IDH1 knockdown cell toxicity (counter line). HT-1080 IDH1 knockdown viability, ATP luminescence, 48 h. Potency, µM (highest dose often 46.1 µM), without a hit: top-dose activity, negative = toxicity, usual class: cytotoxic. hit rate 2% among 360,000;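 further: potency means the concentration at half of the fitted maximal effect; 0% = DMSO wells and -100% = cell-free medium wells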
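In this qHTS, HT-1080 cells depleted of IDH1 are exposed for 48 h at 37 °C to compound titrations. Toxicity is scored from CellTiter-Glo luminescence, with DMSO as full viability and medium alone as none.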
Starred values were filed as active, the others as inactive; ? = inconclusive; . = no result shown; [ ] = another dose, or the depositor's remark. Unless noted, the call rests on the fitted dose curve; in most records, active means well fitted curve in the direction sought with a large enough effect; inconclusive means small, poorly fitted or top-dose-only effect, or another doubt; inactive means no such curve, though single readings can be large; an effect the other way counts as inactive or inconclusive. Unless noted, on the % scale 0 is the no-effect control and ±100 the full control effect.

SMILES	TDP1 cell noCPT	ALOX12 inh	HT1080NT lethal	IL1B secr inh	TDP1 cell CPT	HT1080 IDH1KD tx
CCCCC(=O)NC(=S)Nc1cccc(NC(=O)c2ccccc2)c1	23µM*	-21%	-8%	?	?	?
COc1ccc(C2c3cc(OC)c(OC)cc3CCN2C(=O)c2ccccc2)cc1OC (stereo not given)	9.2µM*	-8%	-23%	-10	?	-29%
CCc1ccc(N2CC(C(=O)OCC(=O)NNC(=O)c3ccccc3)CC2=O)cc1 (stereo not given)	-4%	11%	8%	7	-2%	4%
CC(C(=O)NCc1ccccc1)n1ccc2cc(S(=O)(=O)N3CCCC3)ccc21 (stereo not given)	18µM*	-1%	.	.	?	.
O=S(=O)(NCCCCCNS(=O)(=O)c1ccccc1)c1ccccc1	26µM*	-28%	-18%	-19	?	-10%
COc1ccccc1CN(C)CC(=O)NC1CCCc2ccccc21 (stereo not given)	?	4%	-7%	4	15µM*	-19%
Cc1nc2nc(-c3cccs3)[nH]c2cc1Br	16µM*	112%	?	?	?	?
CCOC(=O)C1=C(C)N=c2s/c(=C3/C(=O)Nc4ccccc43)c(=O)n2C1c1ccc(C)cc1 (stereo not given)	23µM*	-1%	-16%	60	26µM*	-11%
CC1(OC(=O)C2CCCC2)C(=O)C=C2C=C(c3ccsc3)N(c3ccccc3)C=C2C1=O (stereo not given)	?	13µM*	1%	-3	?	-5%
CCC1(N2CCN(S(=O)(=O)c3ccc4c(c3)CCCC4)CC2)CCN(C(=O)NC)C1 (stereo not given)	.	32µM*	.	.	.	.
CC(=O)Nc1cc(-c2ccc(C(=O)N3CCOCC3)cc2)cn2c(-c3cccc(C(C)=O)c3)cnc12	15µM*	-11%	-23%	?	?	-16%
CCOc1ccc(NC(=O)Cn2c(=O)oc3cc(S(=O)(=O)N4CCCCCC4)ccc32)cc1	21µM*	-23%	.	.	21µM*	.
CCOC(=O)Cc1ccc(NC(=O)Nc2nnc(N3CCCC3)s2)cc1	.	17%	.	.	.	.
CCOC1=C2[C@@H](CN(S(=O)(=O)c3ccccc3C)[C@H]2c2ccc(Cl)cc2)[C@H]2C(=O)N(c3ccccc3)C(=O)[C@H]2C1	-16%	-15%	-5%	3	-11%	1%
O=C1CSC2(C(=O)Nc3ccccc32)N1c1cccc(Cl)c1 (stereo not given)	.	0%	.	.	.	.
COc1ccc(Cl)cc1NC(=O)CCCC(=O)c1ccccc1	?	16%	10%	?	21µM*	-7%
O=C(CN1CCN(C(=O)c2ccc(OCC(F)(F)F)nc2)CC1)Nc1ccc(F)cc1	.	19%	.	.	.	.
COc1ccc(C2CN=NC23CCc2ccccc2C3=O)cc1 (stereo not given)	23µM*	-24%	?	87	?	16µM*
Cc1ccc(CNC(=O)c2cnn(C)c2-n2cccc2)cn1	.	67%	.	.	.	.
Cc1ccc(NC(=O)c2c(C)oc3ncnc(N4CCCCC4)c23)cc1Cl	16µM*	-11%	.	.	16µM*	.
COc1ccc(C(CCN2CCN(c3ccccc3)CC2)c2c(OC)cc(OC)c3c(-c4ccccc4)cc(=O)oc23)cc1 (stereo not given)	?	-3%	-6%	4	?	-2%
CC1CCCC(NC(=O)COC(=O)/C=C/c2ccco2)C1C (stereo not given)	0%	?	1%[9.24 µM]	2	?	3%
CC(C)CCN1CCC2(CN[S+](=O)([O-])c3ccccc3N2)C1 (stereo not given)	.	14%[176 µM]	.	.	.	.
CCN(CC)S(=O)(=O)c1cc(-c2nnc(Nc3ccc(OC)c(C(N)=O)c3)c3ccccc23)ccc1C	?	-11%	.	.	18µM*	.
COc1ccc(SCc2cc(=O)c3cc(Cl)ccc3[nH]2)cc1	3.7µM*	-14%	.	.	21µM*	.
SMILES	TDP1 cell noCPT	ALOX12 inh	HT1080NT lethal	IL1B secr inh	TDP1 cell CPT	HT1080 IDH1KD tx
Cc1nc(-c2ccccc2)sc1CCNC(=O)C(=O)Nc1ccc(F)c(Cl)c1	.	-17%	.	.	.	.
COc1ccc(-c2cn3c(n2)sc2cc(C(=O)NCc4cccs4)ccc23)cc1	13µM*	-28%	.	.	10µM*	.
CCCCc1cc(C[C@H]2CNCC[C@H]2CC(=O)NCc2cccnc2)no1	.	-18%[176 µM]	.	.	.	.
CC(Nc1nc(-c2ccc(F)cc2)cs1)c1nc2cc(Cl)c(N3CCCCC3)cc2n1CCCO (stereo not given)	5.8µM*	-14%	2%	-7	7.3µM*	?
CCC(NCc1c(C(=O)N2CCCCCC2)nc2cc(C)ccn12)c1ccc(C)cc1 (stereo not given)	.	13%	.	.	.	.
O=C(Cn1nc2n(c1=O)-c1ccccc1SC2)N/N=C/c1cccnc1	-4%	10%	-2%	55	-2%	8%
COc1ccc(-n2nc([N+](=O)[O-])c(=NCc3cccnc3)n2O)cc1	?	-13%	1%	23	16µM*	0%
COC1=C(Nc2ccccc2OC)C(=O)c2ccccc2C1=O	?	146%	0%	.	-4%	-1%
Clc1ccc(OCc2nn3c(-c4ccco4)nnc3s2)cc1	18µM*	-33%	-1%	-17	?	-2%
FC(F)(F)c1cccc(CNC(=S)Nc2ccccc2)c1	16µM*	?	-22%	-79*	?	-2%
Cc1ccccc1C(=O)Nc1nc(-c2ccc(Br)cc2)ns1	21µM*	-22%	.	.	16µM*	.
COc1ccc(C(=O)C[n+]2cccc3cc(OC)ccc32)cc1	21µM*	-15%	-16%	-1	?	-9%
CCCCn1cnc2c(SCc3ccccn3)nc(N)nc21	-1%	-11%	2%	-75*	9%	2%
Cn1c(/C=N/O)nc2ccccc21	4%	1%	1%	0	9%	12%
CC1(C)CC(=O)C2=C(C1)Nc1ccccc1NC2	-36%	12%	1%	4	0%	-5%
CCCCN(CCCNC(=O)c1cc(Nc2ccc(OC)c(OC)c2)nc2ccccc12)c1ccccc1	13µM*	?	.	.	15µM*	.
c1ccc2c(c1)Nc1nccnc1S2	-25%	?	0%	9	?	11%
COC(=O)c1c(N)sc(C(=O)N2CCOCC2)c1C	-12%	380%	1%	44	-1%	-1%
COc1ccc(C(C)=O)cc1Cn1c(C)c(C(=O)NCc2cccc(Cl)c2)sc1=O	21µM*	16%	-25%	-24	?	-2%
CCOc1ccc(S(=O)(=O)N2CCN(C(=O)c3cccn3C)CC2)cc1	15µM*	17%	5%	-3	?	5%
CC(C)(C)C(=O)N1CCN(c2ncccc2C(F)(F)F)CC1	-25%	463%	7%	20	-26%	16%
CCOC(=O)c1c(C)[nH]c(C(=O)COC(=O)c2cnccn2)c1C	16%	-24%	1%	-2	20%	-11%
